# PrP UTR inh: suppresses PrP 5' UTR mRNA reporter expression. cell-based PrP 5' UTR mRNA reporter, plate reader. inhibition, % (no concentration beside the values). 340,000 compounds, 0.35% hits. AID 488862; in the data active = inhibition above about 52%
# FadD28 binding: blocks FadD28 binding to the bisubstrate probe; fluorescence polarization; inhibition, % at 12.5 µM; 360,000 compounds, 0.22% hits; AID 588549; in the data active = inhibition above about 8.5%, passing the limit was not always enough
# BioA inh: blocks M. tuberculosis BioA enzyme activity | purified M. tuberculosis BioA enzyme, plate reader | inhibition, % at 9.99 µM | 360,000 compounds, 0.096% hits | AID 602481; in the data active = inhibition above about 40%
# PfHsp40 yeast: rescue of PfHsp40-mediated yeast toxicity; S. cerevisiae expressing PfHsp40, growth rescue, ATP luminescence; growth rescue, % at 12.5 µM; 340,000 compounds, 0.68% hits; AID 504582; in the data active = growth rescue above about 28%, passing the limit was not always enough;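 note: yeast W303a lacking pdr1 and pdr3 grown in galactose medium; growth measured after three days at 30 °C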
# Yp Topo-I inh: inhibitors of Yersinia pestis topoisomerase I. AID 504884. Y. pestis Topo-I cleavage product accumulation, plate reader. activity, % at 10 µM. 360,000 compounds, 0.064% hits; in the data active = activity above about 50%, passing the limit was not always enough
# TcdB inh: inhibitors of Clostridioides difficile toxin B glycohydrolase. 350,000 compounds, 0.24% hits. AID 652162. inhibition, % at 9.99 µM. TcdB glycohydrolase enzymatic assay, plate reader; in the data active = inhibition above about 10%
# Hits are given with their value; n = inactive; x = no result shown. A selection: hits, their analogues and other compounds. The true share with any hit is near 1.2%.
SMILES,PrP UTR inh,FadD28 binding,BioA inh,PfHsp40 yeast,Yp Topo-I inh,TcdB inh
CCc1nc2ccc(C(=O)NCCCn3ccnc3)cn2c1N(C)Cc1cc2ccccc2s1,x,9.2,n,x,n,n
CCCCN1CC(COC)Oc2cccc(F)c2S1(=O)=O (stereo not given),n,n,n,n,n,n
COc1cc(/C=C2\SC(=S)N(NC(=O)c3ccc(O)c(OC)c3)C2=O)ccc1O,n,16,n,n,n,n
Cn1cc(Cl)c(-c2n[nH]c(=S)n2-c2ccc(F)cc2)n1,n,n,x,n,n,n
Oc1c(C(Nc2cccc(C(F)(F)F)c2)c2ccncc2)ccc2cccnc12 (stereo not given),n,n,x,381,n,n
CO[C@H]1CN(C)C(=O)c2cc(NC(=O)c3ccccc3)ccc2OC[C@H](C)N(C)C[C@H]1C,x,x,n,x,x,n
CCn1nnnc1NCc1ccc(N2CCCC2)cc1,n,n,n,n,n,x
C[C@@H](O)C#Cc1ccc2c(c1)O[C@@H](CN(C)C(=O)CC1CC1)[C@@H](C)CN([C@@H](C)CO)S2(=O)=O,x,x,n,x,x,n
CC(C)(C)[S@](=O)N1Cc2cc(C(=O)NCCc3ccncc3)nc(-c3cccc(-c4ccccc4)c3)c2[C@@H]1CCO,x,x,x,x,x,n
O=C(OCC(=O)N1CCCCC1)c1ccccc1SCC(=O)N1CCCCC1,n,n,n,n,n,16
CC1=NN(c2ccccc2)C(=O)/C1=C/c1c(O)n(-c2ccc(F)cc2)[nH]c1=O,n,19,n,n,n,x
Cc1cccc(-n2c(=O)c3ccccc3n3c(=S)[nH]nc23)c1C,n,n,n,n,n,12
COc1cc(C(=O)ON=C2C3CC4CC(C3)CC2C4)cc(OC)c1OC,n,n,n,325,n,n
COc1ccc(-c2cc(-c3ccc(OC)cc3)[nH]n2)cc1,n,n,n,53,n,x
O=S(=O)(c1ccc(Nc2ccc(-c3ccc4c(c3)OCCO4)nn2)cc1)N1CCCC1,n,11,n,n,n,n
CCOCC(=O)Nc1cc(Cl)ccc1C,n,n,x,n,n,10
C[C@@H]1CN([C@@H](C)CO)C(=O)c2cc(C#Cc3ccccn3)cnc2O[C@H]1CN(C)Cc1ccccc1,x,x,n,x,x,x
C=CCC[C@@H](Cc1ccc(F)cc1)C(=O)OC[C@@H](Cc1c[nH]c2ccccc12)NC(=O)[C@H](CC=C)CC(=O)NCCO,n,n,n,n,n,n
OCC1CCCN(C(=S)Nc2ccc(Nc3ccccc3)cc2)C1 (stereo not given),n,n,n,n,n,11
COc1ccc(S(=O)(=O)Nc2ccc3c(c2)CC(=O)N([C@@H](C)CO)C[C@H](C)[C@H](CN(C)Cc2ccc(C(=O)O)cc2)O3)cc1,x,x,n,x,x,n
C[C@@H]1CN([C@H](C)CO)C(=O)c2cccc(NC(=O)NC3CCCCC3)c2O[C@@H]1CN(C)C(=O)Nc1cccc2ccccc12,x,x,n,x,x,n
CC(C)NC(=O)CC(c1ccccc1)c1cc(Br)ccc1O (stereo not given),n,n,x,n,n,n
COc1cccc(S(=O)(=O)N(C)C[C@H]2Oc3ncc(C#CC(C)C)cc3C(=O)N([C@@H](C)CO)C[C@@H]2C)c1,x,x,n,x,x,n
COc1ccc(S(=O)(=O)N2CCOCC2)cc1NC(=O)COC(=O)c1[nH]c(C)c(C(C)=O)c1C,n,n,n,n,n,13
C=CCC[C@@H](Cc1ccc(F)cc1)C(=O)OC[C@@H](Cc1c[nH]c2ccccc12)NC(=O)[C@@H](CC=C)CC(=O)NCCO,n,n,n,40,n,n
SMILES,PrP UTR inh,FadD28 binding,BioA inh,PfHsp40 yeast,Yp Topo-I inh,TcdB inh
COc1ccc(NC(=O)N(C)C[C@H]2Oc3ccc(NS(=O)(=O)c4ccc(F)cc4)cc3CC(=O)N([C@H](C)CO)C[C@H]2C)cc1,x,x,x,x,x,n
Cc1noc(C)c1NC(=O)NCC[C@@H]1CC[C@H](NC(=O)c2ccc(F)cc2)[C@H](CO)O1,x,x,n,x,x,n
CC(C)(C)c1ccc(-c2cc(-c3ccccc3O)[nH]n2)cc1,n,n,n,34,n,n
Cc1noc(C)c1S(=O)(=O)Nc1ccc2c(c1)C(=O)N([C@@H](C)CO)C[C@H](C)[C@H](CN(C)C(=O)c1ccccc1)OCCCC[C@H](C)O2,x,x,n,x,x,n
OCC[C@H]1C[C@H](O)[C@@H](O)[C@@]2(Cc3ccccc3CO2)O1,n,n,n,n,n,14
CC(=O)N1C[C@H]2[C@@H](c3ccccc31)[C@@H](CO)N2C(=O)Nc1ccc(F)cc1,x,x,n,x,x,n
Cc1noc(C)c1NC(=O)Nc1ccc2c(c1)CC(=O)N([C@@H](C)CO)C[C@@H](C)[C@H](CN(C)Cc1ccc3c(c1)OCO3)O2,x,x,n,x,x,x
COc1ccc(C(=O)CN2C(=O)c3ccccc3S2(=O)=O)cc1,x,n,n,x,n,n
Cc1ccc(C(=O)O)cc1-c1ccc(/C=C2\SC(=O)N(CC(=O)Nc3ccccc3)C2=O)o1,n,17,n,n,n,n
Oc1c(C(Nc2nccs2)c2ccc(C(F)(F)F)cc2)ccc2cccnc12 (stereo not given),n,n,x,84,n,n
